Source: PubChem BioAssay AID1159580 (chemical genetic matrix, 2015)
The campaign covered roughly 5,500 compounds. About 2,000 (36%) were called active. Inconclusive results (about 18%) are left out. Rule as the data show it: active = normalized growth mostly below about 0.91 (no sharp cut-off); inconclusive = no clear call, values can overlap the other calls; inactive = mostly above about 0.92. The list shows a part of the results.

Assay: chemical genetic growth profiling, strain panel (AID 1159580);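 also: tested at 20 µM; growth read once vehicle control cultures reached saturation at 30 °C; 1 = growth at the plate median or of vehicle wells; lower values mean less growth of the strain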
Details: S. cerevisiae deletion strains, growth OD
[1] = locus YAL013W, strain DEP1, stronger effect = lower value
[2] = locus YAL040C, strain CLN3, stronger effect = lower value
[3] = locus YCL061C, strain MRC1 (second series), stronger effect = lower value
[4] = locus YER002W, strain NOP16, stronger effect = lower value
[5] = locus YMR263W, strain SAP30, stronger effect = lower value
[6] = locus YNL175C, strain NOP13, stronger effect = lower value
[7] = locus YNL197C, strain WHI3, stronger effect = lower value
[8] = locus YNL224C, strain SQS1, stronger effect = lower value
[9] = locus YOR083W, strain WHI5 (second series), stronger effect = lower value
[10] = locus YPL055C, strain LGE1, stronger effect = lower value

Measured: normalized growth

c1ccc2nc(C3=NCCN3)ccc2c1
inactive: [1] 0.99 | [2] 1.04 | [3] 0.986 | [4] 0.993 | locus YGR229C, strain SMI1, stronger effect = lower value 0.955 | [5] 0.982 | [6] 0.995 | [7] 0.996 | [8] 0.993 | [9] 1 | [10] 1.01 | locus YPL241C, strain CIN2, stronger effect = lower value 0.987

NC(=O)CN1CC(O)CC1=O (stereo not given)
inactive: [1] 1 | [2] 1 | [3] 1 | locus YDR363W, strain ESC2, stronger effect = lower value 0.995 | [4] 1.01 | locus YGR078C, strain PAC10, stronger effect = lower value 1.02 | locus YJR075W, strain HOC1, stronger effect = lower value 1.01 | [5] 1 | [6] 1.01 | [7] 1.01 | [8] 1 | [9] 1 | [10] 1.01
